Reference: PubChem BioAssay (NCI)
This is part of a sample that, as a whole, favours compounds with a hit. Of some 83,000 tested, about 20% had one in any assay.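 Assay: single dose, 48 h. Readout: percent growth (0 = no net growth; negative = cell death). Active: <10.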 Values without a mark were called inactive. Active and inactive are the calls of the source.

Legend:
Test in all cases: NCI-60 one-dose screen, 48 h (100 = growth as untreated, 0 = no growth, -100 = all killed)
Settings in all cases: 10 µM unless noted
[1] = tested on: HCT-15 colon
[2] = tested on: HT29 colon
[3] = tested on: SNB-75 CNS
[4] = tested on: SNB-19 CNS
[5] = tested on: U251 CNS
[6] = tested on: PC-3 prostate
[7] = tested on: SK-MEL-5 melanoma
[8] = tested on: LOX IMVI melanoma
[9] = tested on: SK-MEL-28 melanoma
[10] = tested on: SK-MEL-2 melanoma
[11] = tested on: EKVX NSCLC
[12] = tested on: SN12C renal
[13] = tested on: UO-31 renal
[14] = tested on: TK-10 renal
[15] = tested on: ACHN renal
[16] = tested on: A498 renal
[17] = tested on: CCRF-CEM leukemia
[18] = tested on: MOLT-4 leukemia

COc1ccc(NC(=S)N/N=C/c2ccccc2SSCCC(=O)OC[C@H]2O[C@H](O)[C@H](O)[C@@H](O)[C@@H]2O)cc1
growth [1]: 71.8%
growth [2]: 102%
growth [3]: 86.3%
growth [4]: 72.2%
growth [5]: 59.5%
growth [6]: 59.9%
growth [7]: 71.7%
growth [8]: 59.6%
growth [9]: 85.3%
growth [10]: 78.9%
growth [11]: 72.9%
growth [12]: 81.2%
growth [13]: 81.4%
growth [14]: 136%
growth [15]: 101%
growth [16]: 93.4%
growth [17]: 92.4%
growth [18]: 65.4%

Cc1ccc2oc(=O)cc(-c3sc(N4CCCCC4)nc3-c3ccccc3)c2c1
growth [1]: 96.9%
growth [2]: 99.9%
growth [3]: 78.1%
growth [4]: 95.3%
growth [5]: 101%
growth [6]: 88.1%
growth [7]: 91.3%
growth [8]: 91.2%
growth [9]: 103%
growth [10]: 93.7%
growth [11]: 90.4%
growth [12]: 50.2%
growth [13]: 58%
growth [14]: 161%
growth [15]: 84.3%
growth [16]: 109%
growth [17]: 104%
growth [18]: 97.3%

CCCCC[C@H]1CC=C2C(=O)C(Cl)=C[C@@H]2CC=CCCCC(=O)O[C@@H](CCCCC)CC=C2C(=O)C(Cl)=C[C@@H]2CC=CCCCC(=O)O[C@@H](CCCCC)CC=C2C(=O)C(Cl)=C[C@@H]2CC=CCCCC(=O)O1
growth [1]: 71.6% [8 µM]
growth [2]: 44.4% [8 µM]
growth [3]: 106% [8 µM]
growth [4]: 61.3% [8 µM]
growth [5]: 35.2% [8 µM]
growth [6]: 70.2% [8 µM]
growth [7]: 62.2% [8 µM]
growth [8]: 14.5% [8 µM]
growth [9]: 52% [8 µM]
growth [10]: 91.4% [8 µM]
growth [11]: 96.6% [8 µM]
growth [12]: 43.1% [8 µM]
growth [13]: 76.3% [8 µM]
growth [14]: 151% [8 µM]
growth [15]: 69.6% [8 µM]
growth [16]: 106% [8 µM]
growth [17]: 7.3% [8 µM] (active)
growth [18]: 10.4% [8 µM]

O=C1CCCC=CC[C@H]2C=C(Cl)C(=O)C2=CC[C@H](CCCCC(F)(F)F)OC(=O)CCCC=CC[C@H]2C=C(Cl)C(=O)C2=CC[C@H](CCCCC(F)(F)F)OC(=O)CCCC=CC[C@H]2C=C(Cl)C(=O)C2=CC[C@H](CCCCC(F)(F)F)O1
growth [1]: 68.6% [6.25 µM]
growth [2]: 42.2% [6.25 µM]
growth [3]: 95.9% [6.25 µM]
growth [4]: 65.2% [6.25 µM]
growth [5]: 36.4% [6.25 µM]
growth [6]: 71.9% [6.25 µM]
growth [7]: 59.4% [6.25 µM]
growth [8]: 18.7% [6.25 µM]
growth [9]: 71.8% [6.25 µM]
growth [10]: 90.1% [6.25 µM]
growth [11]: 98.4% [6.25 µM]
growth [12]: 56.3% [6.25 µM]
growth [13]: 78.9% [6.25 µM]
growth [14]: 148% [6.25 µM]
growth [15]: 71.2% [6.25 µM]
growth [16]: 101% [6.25 µM]
growth [17]: 8.35% [6.25 µM] (active)
growth [18]: 15.2% [6.25 µM]

COc1ccc2c(c1)c(-c1nc(-c3cn(C)c4ncccc34)cs1)cn2CCN
growth [1]: 58.5%
growth [2]: 74.5%
growth [3]: 78.2%
growth [4]: 80.7%
growth [5]: 84.8%
growth [6]: 70.2%
growth [7]: 60.3%
growth [8]: 68.1%
growth [9]: 99%
growth [10]: 101%
growth [11]: 56.5%
growth [12]: 76.3%
growth [13]: 66.6%
growth [14]: 92.4%
growth [15]: 69.4%
growth [16]: 97.4%
growth [17]: 69%
growth [18]: 29.7%

COc1ccc(C2C(C#N)=C(N)Oc3c2sc2c(F)cccc32)cc1 (centres undefined)
growth [1]: 24.4%
growth [2]: 7.77% (active)
growth [3]: 3.73% (active)
growth [4]: 22.8%
growth [5]: 24.2%
growth [6]: 15.7%
growth [7]: 22.5%
growth [8]: 29.9%
growth [9]: 60.5%
growth [10]: 19.8%
growth [11]: 50.3%
growth [12]: 39.7%
growth [13]: 37.6%
growth [14]: 56.6%
growth [15]: 42.9%
growth [16]: 41.4%
growth [17]: 14.9%
growth [18]: 8.8% (active)

Cc1cccc(C)c1NC(=O)CSC(=S)N1CCN(CCOCCO)CC1
growth [1]: 105%
growth [2]: 93.6%
growth [3]: 96.7%
growth [4]: 99%
growth [5]: 104%
growth [6]: 99.7%
growth [7]: 110%
growth [8]: 96%
growth [9]: 105%
growth [10]: 95%
growth [11]: 95%
growth [12]: 105%
growth [13]: 89.7%
growth [14]: 85.8%
growth [15]: 106%
growth [16]: 103%
growth [17]: 107%
growth [18]: 104%

CCCCC[C@H]1C/C=C2/C(=O)C=C[C@@H]2C/C=C\CCCC(=O)O[C@@H](CCCCC)C/C=C2/C(=O)C=C[C@@H]2C/C=C\CCCC(=O)O1
growth [1]: -54.5% (active)
growth [2]: -77.9% (active)
growth [3]: -80.8% (active)
growth [4]: -83.4% (active)
growth [5]: -94.3% (active)
growth [6]: -71% (active)
growth [7]: -97.4% (active)
growth [8]: -87.1% (active)
growth [9]: -81.9% (active)
growth [10]: -60% (active)
growth [11]: -68.3% (active)
growth [12]: -65.7% (active)
growth [13]: -97.1% (active)
growth [14]: -83.4% (active)
growth [15]: -93.4% (active)
growth [16]: -84.8% (active)
growth [17]: -3.81% (active)
growth [18]: -15.8% (active)

C=C1C(=O)O[C@H]2[C@H]1CC/C(COC(=O)NCc1cc3ccccc3[nH]1)=C\CC[C@@]1(C)O[C@@H]21
growth [1]: -4.13% (active)
growth [2]: -42.6% (active)
growth [3]: 62%
growth [4]: 58.8%
growth [5]: 54.6%
growth [6]: 38%
growth [7]: 9.31% (active)
growth [8]: -15.8% (active)
growth [9]: -26.9% (active)
growth [10]: 52.7%
growth [11]: 54.7%
growth [12]: -56.8% (active)
growth [13]: -100% (active)
growth [14]: -54.8% (active)
growth [15]: -75.9% (active)
growth [16]: 92.5%
growth [17]: 2.95% (active)
growth [18]: 1.8% (active)

C[C@@H](C(=O)O)c1ccc2c3cc(Cl)ccc3n(Cc3cc(=O)oc4ccc(Cl)cc34)c2c1
growth [1]: 99.1%
growth [2]: 96.9%
growth [3]: 90.8%
growth [4]: 101%
growth [5]: 101%
growth [6]: 98.3%
growth [7]: 98.4%
growth [8]: 96.4%
growth [9]: 99.9%
growth [10]: 101%
growth [11]: 97%
growth [12]: 98.8%
growth [13]: 76.3%
growth [14]: 116%
growth [15]: 99.8%
growth [16]: 102%
growth [17]: 105%
growth [18]: 101%

Cn1cc(-c2csc(-c3cn(CCN)c4ccc(F)cc34)n2)c2cccnc21
growth [1]: 55.9%
growth [2]: 74.7%
growth [3]: 75.7%
growth [4]: 77.7%
growth [5]: 81.4%
growth [6]: 61.3%
growth [7]: 57%
growth [8]: 60.4%
growth [9]: 98.2%
growth [10]: 93.3%
growth [11]: 55.9%
growth [12]: 76%
growth [13]: 58.3%
growth [14]: 121%
growth [15]: 60.9%
growth [16]: 82.4%
growth [17]: 34.3%
growth [18]: 12.1%

COc1ccc2c(c1)c(-c1nc(-c3c[nH]c4ncccc34)cs1)cn2CCNC(=O)OC(C)(C)C
growth [1]: 54.6%
growth [2]: 71.3%
growth [3]: 68.2%
growth [4]: 93%
growth [5]: 69.1%
growth [6]: 31.8%
growth [7]: 54.2%
growth [8]: 71.9%
growth [9]: 88.1%
growth [10]: 86.6%
growth [11]: 55.6%
growth [12]: 84.8%
growth [13]: 49.3%
growth [14]: 89.2%
growth [15]: 67.9%
growth [16]: 85.3%
growth [17]: 48.2%
growth [18]: 55.7%

Cc1cc(N(CCCNc2ccnc3cc(Cl)ccc23)Cc2ccco2)nc(N2CCN(C)CC2)n1
growth [1]: 16.9%
growth [2]: 12.4%
growth [3]: 68.7%
growth [4]: 58.2%
growth [5]: 28.6%
growth [6]: 51.5%
growth [7]: -42.6% (active)
growth [8]: 0.725% (active)
growth [9]: -75.2% (active)
growth [10]: 70.7%
growth [11]: 66.1%
growth [12]: 50.5%
growth [13]: 47.5%
growth [14]: 117%
growth [15]: 18.6%
growth [16]: 72.2%
growth [17]: 43.4%
growth [18]: 37.6%

CCCCC[C@H]1C/C=C2/C(=O)C(Cl)=C[C@@H]2C/C=C\CCCC(=O)O1
growth [1]: -61.9% (active)
growth [2]: -22.6% (active)
growth [3]: 5.2% (active)
growth [4]: -73.4% (active)
growth [5]: -91.7% (active)
growth [6]: -46.6% (active)
growth [7]: -77.5% (active)
growth [8]: -85.2% (active)
growth [9]: -64.7% (active)
growth [10]: -45.4% (active)
growth [11]: -69% (active)
growth [12]: -26.9% (active)
growth [13]: -100% (active)
growth [14]: -56.7% (active)
growth [15]: -84.4% (active)
growth [16]: -76.2% (active)
growth [17]: 0.514% (active)
growth [18]: -2.82% (active)

C=C1C(=O)O[C@H]2[C@H]1CC/C(COC(=O)N[C@H](Cc1c[nH]c3ccccc13)C(=O)OC)=C\CC[C@@]1(C)O[C@@H]21
growth [1]: 1.89% (active)
growth [2]: 14.9%
growth [3]: 82%
growth [4]: 66.7%
growth [5]: 72.7%
growth [6]: 57.3%
growth [7]: 39%
growth [8]: 13.7%
growth [9]: 9.69% (active)
growth [10]: 70.4%
growth [11]: 63.6%
growth [12]: 41.7%
growth [13]: -4.81% (active)
growth [14]: 25.8%
growth [15]: -17.7% (active)
growth [16]: 83%
growth [17]: 2.23% (active)
